Calls of active or inactive are those of the source. Rule for the calls: active = hit-call score of the fitted dose curve at least 0.9, where 1 is the maximum; inactive = score below 0.9.
The compounds below were run on Plasminogen activator inhibitor-1 (PAI1), SERPINE1 (gene 5054) (assay: BSK_MyoF_PAI1: BioMAP Diversity Plus: MyoF Assay for Plasminogen activator inhibitor-1 (PAI1) Biomarker Activity (AID 2284256)). Conditions: primary human lung fibroblasts.
Method: BSK_MyoF is a cell-based, multiplexed-readout assay that uses lung fibroblasts, […], with measurements taken at 24 hours after chemical dosing in a microplate: 96-well plate.BSK_MyoF_PAI1 is an assay component measured in the BSK_MyoF assay. It measures PAI-1 antibody related to regulation of gene expression using ELISA technology.Data from the assay component BSK_MyoF_PAI1 was analyzed at the endpoint, BSK_MyoF_PAI1, in the positive analysis fitting direction relative to DMSO as the negative control and baseline of activity. Using a type of binding reporter, gain or loss-of-signal activity can be used to understand protein changes. To generalize the intended target to other relatable targets, this assay endpoint is annotated to the 'cytokine' intended target family, where the subfamily is 'plasmogen activator inhibitor'.
The levels of cell surface (or secreted, indicated by the prefix "s") biomarker endpoints were measured by ELISA. Overt cytotoxicity to cells in confluent adherent cultures (all systems other than the BT system) was assessed by measuring total protein levels using sulforhodamine B (SRB) staining in parallel cultures at the time of biomarker measurements, indicated as SRB endpoints. For proliferation assays for adherent cell types, individual cell types are cultured at sub-confluence and relative cell numbers quantified by SRB staining at time points optimized for each system (48 h: 3C and CASM3C systems; 72 h: BT and HDF3CGF systems; 96 h: SAg system). SRB was performed by staining cells with 0.1% SRB after fixation with 10% TCA and reading wells at 560 nm.Viability and proliferation of PBMC (T cells) was quantified by Alamar Blue reduction for the SAg and BT systems. For PBMC viability (referred to as PBMC Cytotoxicity within the assay endpoint names), cells were plated (75,000/well in a 96-well plate) and then chemical samples added for 1 h before addition of activators, SEB and TSST-1 (20 ng/mL final concentration each). Cells were incubated for 90 h. Then, Alamar Blue (20 uL/well) (Invitrogen, Cat DAL1100) was added for 6 h, and the plates were read with a fluorescence microplate reader at 546/580 nm (excitation/emission). For PBMC proliferation, cells were plated and activated as above but incubated for only 16 h prior to addition of Alamar Blue. Plates were read after 6 h.

SMILES | AC50 | outcome
O=S1(=O)CC(Cl)(Cl)C(Cl)(Cl)C1 | 2620 nM (active) | –
CC(C)Cc1ccc(C(C)C(=O)O)cc1 (stereo not given) | – | inactive
O=C(O)C(F)(F)OC(F)(F)C(F)(F)OC(F)(F)C(F)(F)C(F)(F)C(F)(F)F | – | inactive
C=CC(=O)OCC(CO)(COC(=O)C=C)COC(=O)C=C | 2880 nM (active) | –
Nc1ccc(N)c([N+](=O)[O-])c1 | – | inactive
NC(=O)c1c(Cl)cccc1Cl | 4480 nM (active) | –
OCCN1CCOCC1 | – | inactive
C=C(C)C(=O)OCCC(F)(F)C(F)(F)C(F)(F)C(F)(F)C(F)(F)C(F)(F)C(F)(F)C(F)(F)F | – | inactive
CCOC(=O)C=Cc1ccccc1 | – | inactive
c1ccc2c(c1)-c1ccc3ccc4cccc5cc-2c1c3c45 | 1240 nM (active) | –
O=C(O)C(F)(F)C(F)(F)C(F)(F)C(F)(F)C(F)(F)C(F)(F)C(F)(F)C(F)F | – | inactive
CC(=O)OCC=C(C)CCC=C(C)CCC=C(C)C | – | inactive
c1ccc(Sc2ccccc2)cc1 | – | inactive
CC(=O)OC(C)(C)C1CC=C(C)CC1 (stereo not given) | – | inactive
O=C1OC2(c3ccc(O)cc3Oc3cc(O)ccc32)c2ccccc21 | – | inactive
CC1=CC(C)C(C=O)C(C)C1 (stereo not given) (tested in a mixture with another compound) | – | inactive
CCCCCCCC1CCCC1=O (stereo not given) | – | inactive
COc1ccccc1NC(=O)CC(C)=O | – | inactive
C=C(F)C(=O)OC(C(F)(F)F)C(F)(F)F | – | inactive
OCC(F)(OC(F)(F)C(F)(OC(F)(F)C(F)(F)C(F)(F)F)C(F)(F)F)C(F)(F)F (stereo not given) | – | inactive
CCOC(=O)CCCCCCCCC(=O)OCC | – | inactive
CC(=O)CCC=C(C)CCC=C(C)C | 16 nM (active) | –
CCCCCCCCCC(=O)OCC | – | inactive
CCC(=O)OCC=Cc1ccccc1 | – | inactive
CCCCCCCCCCCCS | 20000 nM (active) | –
C=C1CC/C=C(\C)CC[C@@H]2[C@@H]1CC2(C)C | 20000 nM (active) | –
O=S(=O)(O)C(F)(F)C(F)(F)OC(F)(F)C(F)(F)F | – | inactive
CC(C)(C)c1cccc(O)c1 | – | inactive
CC1(C)[C@H](C=C(Cl)Cl)[C@H]1C(=O)OCc1cccc(Oc2ccccc2)c1 | – | inactive
CC=CC(=O)C1=C(C)C=CCC1(C)C | – | inactive

Source: PubChem BioAssay (EPA / NIEHS)
